# Shown are actives, neighbours in structure and some others; about 2.6% of the full set was active somewhere.
# EWS-Fli block: EWS/Fli-driven NR0B1 reporter inhibitors, primary screen, A673 cells, NR0B1 luciferase, luminescence, MLPCN library; viability-normalised; hit rate 0.67% among 350,000; AID 651661, 2012; inhibition, % at 12.6 µM;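 active means mean inhibition of at least 50% after viability correction, with every replicate also passing that limit; inconclusive means mean reaches 50% but only one of two replicates passes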;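 further: firefly luciferase signal divided by Alamar Blue viability fluorescence both relative to DMSO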
# LGR2 antag: inhibitors of bursicon-induced LGR2 CRE-luciferase signal, primary screen, cell-based, HEK293, CRE-luciferase reporter, bursicon stimulation; hit rate 0.35% among 380,000; inhibition, % at 9.99 µM; bursicon-stimulated, 4 h; Drosophila bursicon receptor LGR2 (rickets); AID 720647, 2013;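 active means drop in luminescence signal, shown as inhibition above about 50% in the replicate tests, limit read from the data, passing the limit was not always enough; inconclusive means probably only some replicates passing the limit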;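 further: agonist challenge used bursicon conditioned medium at about half maximal strength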
# LMP1 NFkB inh: EBV LMP1-driven NF-kappaB luciferase reporter inhibitors, primary screen, cell-based, luminescence, single point; LMP1-induced NF-kappaB luciferase reporter cells; inhibition, % at 12.5 µM; hit rate 0.69% among 350,000; in the data active means inhibition above about 41%; inconclusive means no clear call, values can overlap the other calls;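 further: 0% = neutral control wells and 100% = reference inhibitor control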
# TROY signal inh: inhibitors of TROY-driven NF-kB signaling, primary screen, Q293 LMP1-TROYcd cells, NF-kB luciferase, uHTS; inhibition, % at 10 µM; hit rate 0.98% among 360,000; Q293 LMP1-TROYcd NF-kB luciferase reporter, 4 h;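 active means compounds whose plate-normalised and pattern-corrected inhibition of the luciferase reporter signal at the single screening dose is 50% or more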
# TWEAK Fn14 block: inhibitors of TWEAK-Fn14 signaling, primary screen, luciferase reporter cells, uHTS; TWEAK-stimulated Fn14 reporter cells, luciferase luminescence, 8 h; inhibition, % at 10 µM; hit rate 2% among 360,000; AID 1159606, 2016; in the data active means inhibition above about 50%
# * = called active by the depositor; ? = inconclusive; · = not tested or not shown.
SMILES,EWS-Fli block,LGR2 antag,LMP1 NFkB inh,TROY signal inh,TWEAK Fn14 block
O=C(c1ccc(N2CCC3(CC2)OCCO3)c([N+](=O)[O-])c1)N1CCOCC1,-15,6,-7,-21,-6
CNS(=O)(=O)c1cccc(C(=O)OCc2cc(=O)oc3c(C)c(O)ccc23)c1,4,10,6,51*,34
Cc1cc(C(=O)COC(=O)c2ccc(O)cc2O)c(C)n1-c1ccccc1,-51,·,-9,83*,77*
C[C@@H]1CN([C@@H](C)CO)C(=O)Cc2cc(NC(=O)C3CCCCC3)ccc2O[C@@H]1CN(C)C(=O)Nc1ccc2c(c1)OCO2,-8,-6,·,·,·
COc1ccc(CN(C)C[C@@H]2Oc3ccc(NS(C)(=O)=O)cc3C(=O)N([C@@H](C)CO)C[C@@H]2C)cc1,-2,10,·,·,·
Clc1ccc(-c2nnc(CSc3nnc(-c4cccs4)n3Cc3ccccc3)o2)cc1,17,20,24,48,64*
COc1cc(NCCCCCCCN)c2ncccc2c1,·,·,4,-7,97*
Cc1ccc(C(=O)C[n+]2ccccc2)cc1,-4,-8,68*,-14,11
C[C@@H]1CN([C@H](C)CO)C(=O)c2cccc(NC(=O)C3CC3)c2O[C@H]1CN(C)C(=O)Nc1ccc2c(c1)OCO2,-6,-27,·,·,·
COc1ccc(C(CCNC(C)c2ccccc2)C(C)C)cc1 (configuration not stated),39,0,·,-49,-16
Clc1ccccc1OCCn1nnc2ccccc21,-101,-29,-25,-16,95*
Cc1ccc(S(=O)(=O)N(C)C[C@H]2Oc3c(cccc3N(C)C)C(=O)N([C@H](C)CO)C[C@@H]2C)cc1,8,-11,·,·,·
CC(=O)c1cccc(-c2csc3ncnc(Sc4nnnn4C)c23)c1,-2,?,·,19,75*
C[C@@H]1CCCCO[C@H](CN(C)Cc2ccc3c(c2)OCO3)[C@@H](C)CN([C@@H](C)CO)C(=O)c2cc(NC(=O)Nc3cccc4ccccc34)ccc2O1,64*,-10,·,·,·
O=C1C2CC=CCC2C(=O)N1c1ccc(NCCc2ccc(Cl)cc2)c([N+](=O)[O-])c1 (configuration not stated),2,·,-17,-16,15
COc1cccc(C#Cc2ccc3c(c2)O[C@@H](CN(C)C)[C@@H](C)CN([C@@H](C)CO)S3(=O)=O)c1,15,4,·,·,·
Cc1ccc(C)c(OCCn2cc(C(=O)O)c3ccccc32)c1,4,-13,-3,7,16
CCCNC(=O)N1CC2(C1)[C@@H](c1ccccc1)[C@@H](CO)N2C(=O)C1CCCCC1,-1,7,·,·,·
CNc1cncc(-c2ccc(O)cc2)n1,-18,-8,·,-3,0
C[C@H]1CN([C@@H](C)CO)C(=O)c2cc(NS(C)(=O)=O)ccc2O[C@@H]1CN(C)C(=O)Nc1ccc2c(c1)OCO2,-2,-1,·,·,·
CC(=O)N(C)C[C@H]1Oc2ncc(-c3ccc(C)cc3)cc2C(=O)N([C@@H](C)CO)C[C@H]1C,-11,8,·,·,·
O=C(CSc1ncnc2[nH]ncc12)Nc1nc(-c2ccc(F)c(F)c2)cs1,-2,?,6,39,78*
CCCNC(=O)Cc1c(C)n(C(=O)c2ccc(Cl)cc2)c2ccc(OC)cc12,0,5,2,0,15
O=C(NC(Nc1nc2ccc([N+](=O)[O-])cc2s1)(C(F)(F)F)C(F)(F)F)c1cccnc1,4,·,32,15,51*
Cc1ccc(O)c(C(=O)C=Cc2ccccc2)c1,-18,-27,5,-24,54*
SMILES,EWS-Fli block,LGR2 antag,LMP1 NFkB inh,TROY signal inh,TWEAK Fn14 block
CCC(=O)N1C[C@@H](C)[C@H](OC)CN(C)C(=O)c2ccc(NC(=O)Nc3cccc(F)c3)cc2OC[C@H]1C,-1,9,·,·,·
CCOc1ccc(-n2c(C)c(C(=O)OC)c3cc(O)ccc32)cc1,3,8,12,35,29
Cc1ccc(C(=O)C[n+]2cccc3ccccc32)cc1,·,·,4,50*,32
COc1ccc(/C=N/N=C/c2ccc(OC)c(O)c2)cc1O,·,·,5,10,-4
CNC(=O)NC(=O)COC(=O)CCCSc1nc2ccccc2s1,1,·,9,40,59*
COc1cc(OC)c(NC(=O)c2ccccc2F)cc1Cl,-8,-31,-14,-43,-11
Cc1cccnc1NC(=O)c1cc2ccccc2oc1=O,-44,-28,-22,-3,80*
CCCC(C(=O)NC(C)(C)C)N(CC1CCCO1)C(=O)CNS(=O)(=O)c1ccc(F)cc1 (configuration not stated),-5,2,-2,-5,85*
COc1ccc(NC(=S)Nc2cccc3ccccc23)cc1OC,-12,-22,-4,31,94*
COc1cccc2sc(Nc3nc(-c4cc5ccccc5oc4=O)cs3)nc12,·,14,9,1,37
Cc1sc2ncnc(N3CCC(C(=O)Nc4ccc(OC(F)F)c(Cl)c4)CC3)c2c1C,3,?,8,51*,25
CCCCc1ccc(NC(=O)CSc2nc(=O)n(CCN(CC)CC)c3c2CCCC3)cc1,28,11,-20,54*,-8
CCCNC(=O)Nc1ccc2c(c1)C(=O)N(C)[C@@H]1CC[C@@H](CC(=O)NCc3ccccc3)O[C@H]1CO2,-4,-1,·,·,·
COc1ccc(-c2c(C)nc3c(-c4ccc(F)cc4)cnn3c2N)cc1,-139,-74,-16,55*,46
CC(=O)c1c(OC(=O)c2ccccc2Br)ccc2c(C)cc(=O)oc12,·,-8,19,37,54*
N#CCCn1cc(/C=N/O)c(-c2ccccc2)n1,-2,1,8,-1,-7
CSc1ccc(-c2nc(CSCC(=O)N3CCOCC3)c(C)o2)cc1,·,-6,-9,8,8
CCNC(=O)[C@H]1[C@H](CO)[C@H]2Cn3c(ccc(-c4ccccc4)c3=O)[C@H]2N1CC,13,-5,·,·,·
O=C(N/N=C/c1sc(N2CCOCC2)nc1-c1ccccc1)c1ccccc1O,·,-8,10,22,25
COc1ccc(NC(=O)C(=O)NCC2CCCN2S(=O)(=O)c2cc(C)ccc2C)cc1 (configuration not stated),57*,10,9,15,5
CN(C)S(=O)(=O)c1ccc(C(=O)NCC2CC2(Cl)Cl)cc1 (configuration not stated),0,-6,43*,-4,22
